Here are results for 14 compounds from PubChem BioAssay (Tox21).

Unmarked numbers belong to inactive results. Records with an inconclusive call do not appear. The source made the active and inactive calls. The call rests on the fitted dose curve; in most records, active means well fitted curve in the direction sought with a large enough effect in the repeat runs; inconclusive means weak or mixed curves; inactive means no such curve, though single readings can be large; an effect the other way counts as inactive or inconclusive.

The nature of assay [1]: qHTS RealTime-Glo MT Cell Viability Assay in HEK293 cells - 16 hour (AID 1224872). Further: nearly all actives have a fitted effect of over 50% in size. Further: potency means the concentration at half of the fitted maximal effect. In a few lines:
(§1)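 Homogeneous bioluminescent viability format in HEK293 cells (600 cells/well). Following 5 h at 37 C/5% CO2, 23 nL compound was pintooled; the signal was measured repeatedly during 40 h incubation.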
(In qHTS, concentration-response curves come from the screen itself.)

Assay [2] is described as follows: qHTS RealTime-Glo MT Cell Viability Assay in HepG2 cells - 8 hour (AID 1224873). Further: nearly all actives have a fitted effect of over 55% in size. Further: potency means the concentration at half of the fitted maximal effect. In a few lines: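 HepG2 cells mixed with RealTime-Glo MT reagents (NanoLuc plus cell-permeant prosubstrate) were seeded at 600 cells/well, incubated 5 h at 37 C/5% CO2, then pinned with compounds in DMSO; nonlytic luminescence tracked viability during 40 h treatment.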
Assay [3] in a line: qHTS RealTime-Glo MT Cell Viability Assay in HEK293 cells - 40 hour (AID 1224874). Further: nearly all actives have a fitted effect of over 50% in size. Further: potency means the concentration at half of the fitted maximal effect. To be noted: RealTime-Glo luminescence; max response: active compounds read low. In short, it runs like this: (§2)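 Luminescence, which tracks viable cell number through reduction of the prosubstrate to a NanoLuc substrate, was read over continuous 37 C culture. Cells (600/well) were premixed with reagent and rested 5 h before 23 nL of compound in DMSO was pinned.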

The nature of assay [4]: A CellTox Green Cytotoxicity Assay to monitor cytotoxicity in HEK293 cells - 24 hour (AID 1224875). Further: nearly all actives have a fitted effect of over 45% in size. Further: potency means the concentration at half of the fitted maximal effect. In a few lines:
(§3)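 Fluorescence from a DNA-binding dye excluded by viable cells was measured repeatedly in the same HEK293 wells (600 cells/well) during continuous compound exposure at 37 C. Each assay gives one read point: 0, 8, 16, 24, 32 or 40 h.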

The nature of assay [5]: A CellTox Green Cytotoxicity Assay to monitor cytotoxicity in HepG2 cells - 16 hour (AID 1224876). Further: nearly all actives have a fitted effect of over 45% in size. Further: potency means the concentration at half of the fitted maximal effect. In short, it runs like this:
(§4)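 Real-time cytotoxicity: fluorescence of a cell-impermeant cyanine dye binding DNA of dead HepG2 cells, measured repeatedly (0–40 h) during compound exposure at 37 C. Cells seeded 600/well with reagent, dosed after 5 h.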

The nature of assay [6]: A CellTox Green Cytotoxicity Assay to monitor cytotoxicity in HepG2 cells - 40 hour (AID 1224879). Further: nearly all actives have a fitted effect of over 40% in size. Further: potency means the concentration at half of the fitted maximal effect. In short, it runs like this: as §4
A short description of assay [7]: qHTS RealTime-Glo MT Cell Viability Assay in HEK293 cells - 0 hour (AID 1224880). Further: top concentration of the series differs between compounds; nearly all actives have a fitted effect of over 45% in size. In short, it runs like this: as §2
Assay [8] can be described thus: A CellTox Green Cytotoxicity Assay to monitor cytotoxicity in HepG2 cells - 0 hour (AID 1224882). Further: nearly all actives have a fitted effect of over 35% in size. In a few lines:
as §4

Assay [9] can be described thus: A CellTox Green Cytotoxicity Assay to monitor cytotoxicity in HepG2 cells - 32 hour (AID 1224883). Further: nearly all actives have a fitted effect of over 50% in size. Further: potency means the concentration at half of the fitted maximal effect. In a few lines:
as §4

Assay [10] in a line: A CellTox Green Cytotoxicity Assay to monitor cytotoxicity in HEK293 cells - 8 hour (AID 1224884). Further: nearly all actives have a fitted effect of over 35% in size. Further: potency means the concentration at half of the fitted maximal effect. In a few lines: as §3
Assay [11] in a line: qHTS RealTime-Glo MT Cell Viability Assay in HEK293 cells - 24 hour (AID 1224886). Further: nearly all actives have a fitted effect of over 50% in size. Further: potency means the concentration at half of the fitted maximal effect. In a few lines:
as §1

The nature of assay [12]: A CellTox Green Cytotoxicity Assay to monitor cytotoxicity in HEK293 cells - 16 hour (AID 1224888). Further: nearly all actives have a fitted effect of over 35% in size. Further: potency means the concentration at half of the fitted maximal effect. In short, it runs like this:
as §3

Assay [13] can be described thus: qHTS RealTime-Glo MT Cell Viability Assay in HepG2 cells - 0 hour (AID 1224889). Further: nearly all actives have a fitted effect of over 50% in size. In a few lines: (§5)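 Cell number in HepG2 cultures estimated from NanoLuc luminescence generated by metabolic reduction of a prosubstrate by living cells. The homogeneous, nonlytic format allowed repeated reads at 0, 8, 16, 24, 32 and 40 h of compound exposure.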
Assay [14] can be described thus: A CellTox Green Cytotoxicity Assay to monitor cytotoxicity in HepG2 cells - 8 hour (AID 1224890). Further: nearly all actives have a fitted effect of over 45% in size. Further: potency means the concentration at half of the fitted maximal effect. In short, it runs like this: as §4
The nature of assay [15]: qHTS assay to identify small molecule antagonists of the estrogen receptor alpha (ER-alpha) signaling pathway using the BG1 cell line in the presence of 0.1 nM 17-beta-estradiol - cell viability counter screen (AID 1259241). Further: nearly all actives have a fitted effect of over 40% in size. Further: potency means the concentration at half of the fitted maximal effect. In short, it runs like this: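 Viability in VM7Luc4E2 cells after 22 hr compound exposure under 0.1 nM 17beta-estradiol stimulation, by CellTiter-Fluor.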

A short description of assay [16]: qHTS RealTime-Glo MT Cell Viability Assay in HepG2 cells - 32 hour (AID 1224877). Further: nearly all actives have a fitted effect of over 55% in size. Further: potency means the concentration at half of the fitted maximal effect. In a few lines: as §5
Assay [17] is described as follows: A CellTox Green Cytotoxicity Assay to monitor cytotoxicity in HepG2 cells - 24 hour (AID 1224878). Further: nearly all actives have a fitted effect of over 45% in size. Further: potency means the concentration at half of the fitted maximal effect. In short, it runs like this: as §4
A short description of assay [18]: qHTS RealTime-Glo MT Cell Viability Assay in HepG2 cells - 16 hour (AID 1224885). Further: nearly all actives have a fitted effect of over 50% in size. Further: potency means the concentration at half of the fitted maximal effect. In a few lines:
as §5

The nature of assay [19]: qHTS RealTime-Glo MT Cell Viability Assay in HEK293 cells - 8 hour (AID 1224887). Further: nearly all actives have a fitted effect of over 50% in size. Further: potency means the concentration at half of the fitted maximal effect. In a few lines: as §2
A short description of assay [20]: A CellTox Green Cytotoxicity Assay to monitor cytotoxicity in HEK293 cells - 32 hour (AID 1224881). Further: nearly all actives have a fitted effect of over 40% in size. Further: potency means the concentration at half of the fitted maximal effect. In short, it runs like this:
as §3
On the % scale 0 is the no-effect control and ±100 the full control effect.

With `O=C(Nc1ccc(Cl)cc1)Nc1ccc(Cl)c(C(F)(F)F)c1`, the Potency in assay [1] is 8.49 µM (active); in [3], 5.35 µM (active); in assay [6], 19 µM (active); in [9] it was 19 µM (active); in [11] it was 5.35 µM (active). Also, the Potency result in assay [2], in assay [4], in [5], in assay [7], in assay [8] and in assay [10] was “inactive” throughout. Further, the Potency entry in assay [12], in assay [13], in [14] and in assay [15] was “inactive” in each case.
Take `CCO[Si](CCCSSSSCCC[Si](OCC)(OCC)OCC)(OCC)OCC`: the Potency result in assay [1], in assay [2], in assay [5], in assay [16], in [17] and in assay [6] was “inactive” in each case. The Potency result in assay [7], in assay [8], in assay [9], in [10], in assay [18] and in assay [11] was “inactive” in each case. The Potency entry in assay [19], in [14] and in assay [15] was “inactive” in each case. Besides, in [3], the max response is -16.8%.
In the case of `COc1cccc(OC)c1O`, the Potency entry in assay [1], in [2], in assay [16], in assay [17], in [6] and in assay [7] was “inactive” each time. Also, the Potency result in assay [8], in assay [9], in assay [10], in assay [18], in assay [11] and in [19] was “inactive” throughout. For the same compound, the Potency entry in [12], in [13], in [14] and in assay [15] was “inactive” each time. Also, the max response in [3] is 8.86%.
Regarding `C/C=C/C(=O)C1=C(C)CCCC1(C)C`, the Potency result in assay [1], in assay [2], in [5], in [16], in assay [17] and in [7] was “inactive” in each case. In addition, the Potency result in [20], in assay [8], in assay [9], in assay [10], in [18] and in assay [19] was “inactive” throughout. Besides, the Potency result in [12], in [14] and in assay [15] was “inactive” in each case. In addition, the max response in assay [3] is 16.6%.
In the case of `C/C=C/C=N/NC(=O)c1ccncc1`, the Potency entry in assay [1], in [2], in assay [5], in assay [16], in [17] and in assay [6] was “inactive” in each case. Besides, the Potency entry in [7], in [8], in [9], in assay [18], in assay [19] and in [13] was “inactive” in each case. The Potency result in assay [14] and in assay [15] was “inactive” each time. Besides, the max response in assay [3] was 11.4%.
Turning to `O=C1C=CC(=O)N1c1ccccc1`, the Potency in assay [1] was 15.5 µM (active); in [2], 19.5 µM (active); in assay [4], 12.3 µM (active); in assay [5], 19.5 µM (active); in assay [16], 12.3 µM (active); in [17], 13.8 µM (active). Moreover, the Potency in assay [6] is 12.3 µM (active); in assay [20] it was 11 µM (active); in assay [9], 13.8 µM (active); in [10], 24.5 µM (active); in assay [18] it was 15.5 µM (active); in assay [19] it was 43.6 µM (active). Besides, the results for the Potency in assay [12], in [14] and in assay [15] were 13.8 µM (active), 34.7 µM (active) and 61.1 µM (active), respectively. Besides, the Potency entry in assay [7], in assay [8] and in assay [13] was “inactive” throughout.
As for `CCCCCCCCCC(=O)N(C)C`, the Potency entry in assay [1], in assay [2], in [5], in assay [16], in assay [17] and in assay [6] was “inactive” in each case. Besides, the Potency entry in assay [7], in assay [8], in assay [9], in [10], in assay [18] and in assay [11] was “inactive” in each case. Further, the Potency result in [19], in assay [13], in assay [14] and in assay [15] was “inactive” each time. For the same compound, in assay [3], the max response is -15.6%.
With `CCCCCCC(C)OC(=O)COc1nc(F)c(Cl)c(N)c1Cl` (stereo not given), the Potency result in [1], in assay [2], in assay [16], in assay [7], in assay [8] and in assay [10] was “inactive” throughout. Also, the Potency result in [18], in assay [12], in assay [13], in [14] and in [15] was “inactive” in each case. Besides, the max response in [3] is -20.4%.
For the compound `CCO[Si](C)(C)OCC`, the Potency entry in [1], in [2], in [4], in [5], in [16] and in assay [17] was “inactive” throughout. Also, the Potency result in assay [6], in assay [7], in [20], in assay [8], in assay [9] and in assay [10] was “inactive” throughout. Also, the Potency entry in assay [18], in [11], in assay [19], in [12], in assay [14] and in assay [15] was “inactive” each time.
On to `COc1cccc(O)c1`, for which the Potency entry in assay [1], in [2], in assay [4], in assay [5], in [16] and in assay [17] was “inactive” in each case. Further, the Potency entry in assay [6], in [7], in assay [20], in [8], in [9] and in assay [10] was “inactive” each time. Besides, the Potency entry in assay [18], in assay [11], in [19], in assay [12], in assay [13] and in assay [14] was “inactive” each time. The Potency entry in [15] was “inactive”.
Regarding `Cc1cc(Nc2ccc(O)cc2)ccc1N`, the Potency is 24.4 µM (active) in assay [1]; 43.5 µM (active) in assay [2]; 19.4 µM (active) in assay [3]; 43.5 µM (active) in [20]; 48.8 µM (active) in assay [18]; 24.4 µM (active) in assay [11]. For the same compound, the Potency in [19] is 21.8 µM (active); in [15] it was 27.2 µM (active). For the same compound, the Potency entry in assay [5], in assay [17], in assay [10] and in [12] was “inactive” throughout.
Turning to `CC(=O)O[C@@H]1C[C@@H]2CC[C@@]1(C)C2(C)C`, the Potency entry in [1], in [2], in assay [4], in assay [5], in assay [16] and in assay [17] was “inactive” each time. Further, the Potency result in [6], in assay [7], in assay [20], in assay [8], in assay [9] and in assay [10] was “inactive” each time. Also, the Potency entry in [18], in assay [19], in assay [12] and in assay [13] was “inactive” in each case.
Regarding `C(=C/c1ccccc1)/c1ccccc1`, the Potency entry in assay [1], in [2], in assay [16], in assay [17], in assay [6] and in assay [7] was “inactive” each time. Besides, the Potency result in assay [8], in assay [9], in assay [10], in assay [18], in assay [11] and in assay [19] was “inactive” throughout. Also, the Potency entry in [12], in assay [13], in assay [14] and in [15] was “inactive” each time. In [3], the max response was -13.3%.
In the case of `CC(C)(C)C1=CC(=O)C=C(C(C)(C)C)C1=O`, the Potency entry in [1], in assay [2], in assay [5], in assay [16], in [17] and in assay [6] was “inactive” in each case. The Potency entry in assay [7], in assay [8], in [9], in assay [10], in [18] and in assay [19] was “inactive” each time. Also, the Potency entry in assay [12], in assay [13], in assay [14] and in assay [15] was “inactive” throughout. Besides, the max response in assay [3] is 11.2%.
